Screening results deposited in PubChem by Paczesny and Yang Labs, IUPUI and University of Michigan.
The full list was thinned out, with hits kept by preference.
ST2 IL33 inh: inhibitors of human ST2 (IL1RL1) binding to IL-33, primary screen, biochemical, AlphaLISA. Interleukin-1 receptor-like 1 (Homo sapiens), Q01638. AlphaLISA ST2-Fc/biotin-IL-33 interaction, 1 h. inhibition, % for hits at 17 µM. actives 2.3% (n = 78,000); in the data active means inhibition above about 30%
Target sequence (Q01638 whole entry, looked up): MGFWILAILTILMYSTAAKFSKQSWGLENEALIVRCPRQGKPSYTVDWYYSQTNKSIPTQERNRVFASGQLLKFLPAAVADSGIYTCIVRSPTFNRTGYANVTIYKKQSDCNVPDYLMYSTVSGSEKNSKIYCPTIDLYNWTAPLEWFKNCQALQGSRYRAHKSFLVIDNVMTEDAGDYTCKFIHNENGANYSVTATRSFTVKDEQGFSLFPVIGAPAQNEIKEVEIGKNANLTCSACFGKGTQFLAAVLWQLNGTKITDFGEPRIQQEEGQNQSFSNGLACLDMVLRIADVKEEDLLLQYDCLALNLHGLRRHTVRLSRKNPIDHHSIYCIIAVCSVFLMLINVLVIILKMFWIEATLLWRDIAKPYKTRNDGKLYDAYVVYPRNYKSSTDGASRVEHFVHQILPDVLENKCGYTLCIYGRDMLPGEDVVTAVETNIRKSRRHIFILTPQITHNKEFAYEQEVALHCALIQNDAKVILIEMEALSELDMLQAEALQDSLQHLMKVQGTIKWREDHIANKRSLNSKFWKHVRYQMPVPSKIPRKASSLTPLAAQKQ
Starred values were filed as active, the others as inactive; i = inactive; ! = repeats disagree.

SMILES	ST2 IL33 inh
C=CCOc1ccc(C=Nc2ccc(Cl)cc2)cc1	i
CCS(=O)(=O)c1ccc2oc(=O)c(C=C(O)c3ccc(OC)c(OC)c3)nc2c1	i
c1cncc(-c2nc3cnccn3c2NC2CCCCC2)c1	i
CCOc1ccc(NC(=O)c2oc3ccccc3c2NC(=O)COc2ccccc2)cc1	i
Cc1c(C(=O)NC(C)c2ccccc2)oc2ccc(S(=O)(=O)N3CC(C)CC(C)C3)cc12 (stereo unspecified)	i
CCOC(=O)CC(=O)CSc1nc(C(F)(F)F)cc(C)c1C#N	i
Cc1ccc(C)c(-c2csc(Nc3ncccn3)n2)c1	i
Clc1cccc(CN2CCOCC2)c1Cl	i
Fc1cccc2sc(N3CCc4ccccc4C3)nc12	i
CC1(C)CC(=O)C2=C(C1)Nc1nc(SCc3ccccc3Cl)nn1C2c1ccncc1 (stereo unspecified)	42%*!
CCN(CC)Cc1cnc2c(C(=O)Nc3ccc(-n4ccnc4)cc3)cnn2c1	i
COc1cc(/C=C(\C#N)c2nc(-c3ccc(Br)cc3)cs2)ccc1O	33%*
Cc1ccccc1-c1nc(CSCC(=O)NCc2ccc3c(c2)OCO3)c(C)o1	i
O=C(Nc1ccccc1C(=O)NCCN1CCOCC1)c1ccc(Cl)cc1Cl	i
COC(=O)C1=C(NC(=O)c2ccc(C(C)(C)C)cc2)CCS1	53%*
COc1ccc([N+](=O)[O-])cc1NC(=O)c1cc2cc3ccc(C)cc3nc2s1	46%*
CC(C)CSc1oc(-c2ccco2)nc1S(=O)(=O)c1ccc(Cl)cc1	i
CC(=O)N1CCc2nc(C)nc(NCCSc3ccccn3)c2CC1	i
CCC(=O)Nc1ccc(-c2nc3ncccc3o2)cc1	i
O=C(O)Cc1ccc(NC(=O)Cc2ccc(Cl)cc2)cc1	i
O=c1c2ccccc2nc(/C=C/c2ccc3c(c2)OCO3)n1-c1ccc([N+](=O)[O-])cc1	i
Cc1ccc(C2C(C#N)=C(N)SC(N)=C2C#N)o1	32%*
COc1ccc(C2=NNC(c3ccccc3)C2)c(O)c1 (stereo unspecified)	i
Cc1ccc(C2=N/C(=C\c3cccc(F)c3)C(=O)O2)cc1[N+](=O)[O-]	i
N#CC1=C(N)n2c(s/c(=C\c3ccco3)c2=O)=C(C#N)C1c1ccco1 (stereo unspecified)	37%*
SMILES	ST2 IL33 inh
CCc1ccc(N2C(=O)Nc3ccc(Br)cc3C2(O)C(=O)NC(C)C)cc1 (stereo unspecified)	i
CN(C)CC1COCCN(Cc2c(-c3ccccc3)nc3ncccn23)C1 (stereo unspecified)	i
CC1CC(C)CN(CCCNC(=O)c2cc(=O)[nH]c3ccc(S(=O)(=O)N4CCCC4)cc23)C1 (stereo unspecified)	i
O=C(O)COc1ccc(C2C3=C(CCCC3=O)OC3=C2C(=O)CCC3)cc1	i
O=C1NC(=O)C(CCc2n[nH]c(Cc3ccccc3)n2)N1 (stereo unspecified)	i
COc1cc(NC(=O)NC[C@H]2O[C@@H](CO)[C@@H](O)[C@H]2N2CCN(C)CC2)cc(OC)c1	i
COc1cc(/C=C2\SC(N)=NC2=O)cc(Br)c1O	i
O=C1N(Cc2cccc(Cl)c2)C[C@@H]2C[C@@H](c3ccc4nsnc4c3)N3CCC[C@@]123	40%*
C#CCOc1nc2c(c(=O)n(Cc3ccc(Cl)cc3)c(=O)n2C)n1C	i
C=CCN(Cc1cn(C)nc1-c1ccc(C2CCCCC2)cc1)C1CCS(=O)(=O)C1 (stereo unspecified)	i
Cc1nn(C(=O)C2CC2)c(C)c1Sc1ccccc1	i
CC(C)CS(=O)(=O)c1cccs1	i
Cc1cccc2nc3c(nc12)C(=O)c1ccccc1C3=O	32%*
COc1ccc(/C=C2/C(=O)N=C(N)N2C)cc1OC	i
COc1cc(C=O)ccc1OCCOc1c(Cl)cccc1Cl	i
Cc1cc([N+](=O)[O-])ccc1NC(NC(=O)c1cccs1)C(=O)c1ccccc1 (stereo unspecified)	35%*
Cc1noc(C)c1S(=O)(=O)N1CCN(c2cccc(Cl)c2)CC1	i
CC(=O)Oc1ccc(-c2nc3ccc(Cl)cc3c(=O)o2)cc1	i
COc1cccc(CNC(=O)Nc2c(C)nc3nc[nH]n3c2=O)c1	i
Cc1cc(Br)cc2c1N(C)C(=O)/C2=C1\SC(=Nc2ccc(F)cc2)NC1=O	33%*
CC1CC(C)CN(S(=O)(=O)c2ccc(Cl)cc2)C1 (stereo unspecified)	i
COC(=O)c1c(NC(=O)C(C)Oc2ccc(Cl)cc2Cl)sc(C)c1C (stereo unspecified)	i
CC(Oc1ccccc1)C(=O)Nc1nnc(C(C)(C)C)s1 (stereo unspecified)	i
COc1cccc(C(=O)N2CCN=C2SCc2ccc(Br)cc2)c1OC	i
COc1cc(CN2CCN(c3ccccc3C)CC2)c([N+](=O)[O-])cc1OC	i
SMILES	ST2 IL33 inh
Cc1ccc(Cl)cc1NS(=O)(=O)c1cccc2c1C(=O)c1ccccc1C2=O	44%*
CC(=O)c1cccc(NS(=O)(=O)c2ccc3c(c2)CCC(=O)N3)c1	i
COc1ccc(NC(=O)Cc2ccc(Br)cc2)cc1	i
Cc1cn(Cc2ccccc2)c(=O)n(Cc2ccccc2)c1=O	i
NC1=NC(=O)/C(=C\c2ccc(-c3ccc(Cl)c([N+](=O)[O-])c3)o2)S1	40%*
COc1ccccc1-c1cccc(C(=O)NCc2csc(N)n2)c1	i
CCCCOc1ccccc1C1C(C(=O)OCC)=C(C)NC2=C1C(=O)C(C(=O)OC)C(C)C2 (stereo unspecified)	i
CCCC(=O)Nc1ccc(Nc2nc(C)cc(Nc3ccccc3)n2)cc1	31%*
CC(C)CNC(=O)CN1C(=O)c2ccccc2S1(=O)=O	i
CC1=NN(c2ccccc2)C(=O)/C1=C\c1ccc(N(C)C)c(Br)c1	39%*
CN(C)Cc1cccc(CN(C)c2cc(N(C)C)ncn2)c1	i
COc1ccc(C2CC(c3c(-c4ccccc4)c4cc(Cl)ccc4[nH]c3=O)=NO2)cc1 (stereo unspecified)	i
Cc1cc(C)c(-c2nccn2CCc2ccccn2)c(-n2cccn2)c1	i
Cc1ccc(NC(=O)c2ccccc2C)c([N+](=O)[O-])c1	i
CCSCCOC(=O)C1=C(C)Nc2ccccc2S1	43%*
O=C(CCC1CCCN(C2CCN(c3ccccc3F)CC2)C1)N1CCCC1 (stereo unspecified)	i
CN1C[C@@H](NS(=O)(=O)c2ccc(C#N)cc2)C[C@H]1c1nc(-c2ccccc2)no1	51%*
O=C1CC(NC2CCSCC2)CN1Cc1ccccc1C(F)(F)F (stereo unspecified)	i
CCCCNC(=O)c1sc2ccccc2c1Cl	i
O=C(O)/C=C1\NC(=O)c2ccccc21	i
CC1=NN(c2ccc(Cl)c(C(=O)O)c2)C(=O)/C1=C\c1ccc(Cl)cc1	48%*
COc1ccc(C(=O)Nc2ccc(I)cc2Cl)cc1Cl	i
Cc1noc(C)c1S(=O)(=O)N1CCOC(CCc2ccccc2)C1 (stereo unspecified)	i
COc1c(/C=C2/OC(=O)c3c2cc(C)[nH]c3=O)ccc(Cl)c1Cl	i
COc1ccc(CCNC(=O)c2sc3nc(-c4ccc(OC)cc4)ccc3c2N)cc1	i
C=CCn1c(=O)[nH]c2cc(C(=O)NCc3ccco3)ccc2c1=O	i
COc1ccc(N(C)C)cc1	32%*
Cc1[nH]cnc1CN1CCC(CNS(=O)(=O)c2cccs2)C1 (stereo unspecified)	i
O=C1CSC(c2cccc(Cl)c2Cl)N1c1ccc(F)cc1 (stereo unspecified)	i
